Source: PubChem BioAssay (NCATS)
Inconclusive results are not listed. Calls of active or inactive are those of the source. Calls follow the shape of the full dose curve.

Key:
[1] = Primary qHTS for inhibitors of SARS-S pseudo-typed particle cell entry (AID 1479145); also: nearly all actives have a fitted effect of over 45% in size
[2] = Primary qHTS for Huh7 cytotoxicity: counterscreen for inhibitors of MERS-S pseudotyped particle cell entry (AID 1479147)
[3] = Primary qHTS for inhibitors of MERS-S pseudo-typed particle cell entry (AID 1479149); also: nearly all actives have a fitted effect of over 60% in size
[4] = Primary qHTS for Vero E6 cytotoxicity: counterscreen for inhibitors of SARS-S pseudo-typed particle cell entry (AID 1479150)

Measured: Potency

Cc1cc2c(cc1CC(=O)c1sccc1S(=O)(=O)Nc1onc(C)c1Cl)OCO2
inactive: all assays above

Cc1c(I)c(=O)n(-c2ccccc2)n1C
inactive: all assays above

CC(=O)NCc1c(I)c(NC(C)=O)c(I)c(C(=O)O)c1I
inactive: all assays above

COc1ccc(C(=O)c2ccccc2)c(O)c1
inactive: all assays above

CC(=O)OCC(=O)[C@@]1(O)CC[C@H]2[C@@H]3CCC4=CC(=O)CC[C@]4(C)[C@H]3C(=O)C[C@@]21C
inactive: all assays above

O=C(O)[C@H](O)c1ccccc1
inactive: all assays above

CC[N+](C)(CC)CCOC(=O)C1c2ccccc2Oc2ccccc21
inactive: all assays above

CCC1(C)CC(=O)NC1=O (stereo not drawn)
inactive: all assays above

CN1[C@@H]2CC(OC(=O)[C@H](CO)c3ccccc3)C[C@H]1[C@@H]1O[C@@H]12 (stereo partly drawn)
inactive: all assays above

CCN(CC)CCNC(=O)c1cc(S(C)(=O)=O)ccc1OC
inactive: all assays above

O=C(CS(=O)Cc1ccco1)NC/C=C\COc1cc(CN2CCCCC2)ccn1 (stereo not drawn)
inactive: all assays above

Cc1cccc(C)c1OCC(=O)N[C@@H](Cc1ccccc1)[C@@H](O)C[C@H](Cc1ccccc1)NC(=O)[C@H](C(C)C)N1CCCNC1=O
inactive: all assays above
